SMILES strings stand for the structures. The campaign covered roughly 39,000 compounds. About 3,300 (8.5%) were called active. Shown is part of a subset that was picked to be rich in actives.

For this experiment, the system named is HepG2. The experiment is described as follows: cytotoxicity call (relative viability < 0.9). The settings on record: 10 µM.
`O=C(Nc1ccc(C(F)(F)F)cc1)Nc1ccc2c(c1)[C@@H]1C[C@H](CC(=O)N3CCc4ccccc4C3)O[C@@H](CO)[C@@H]1O2`: the cytotoxicity call is “inactive”.

Take `COc1ccc(C(=O)NCC#N)cc1`: the cytotoxicity call was “inactive”.

`COc1ccc(N)cn1`: the cytotoxicity call was “inactive”.

Regarding `C[C@H](CO)N1C[C@H](C)[C@@H](CN(C)Cc2ccccc2)OCc2ccccc2-c2c(n(C)c3ccccc23)C1=O`, the cytotoxicity call was “active”.

Regarding `CC(=O)N[C@@H]1[C@@H](Oc2ccc(C(C)=O)cc2)O[C@H](CO)[C@H](O)[C@@H]1O`, the cytotoxicity call is “inactive”.

Take `C[C@H](CO)N1C[C@H](C)[C@H](CN(C)Cc2ccc(Cl)c(Cl)c2)Oc2ccc(NC(=O)Nc3ccc(C(F)(F)F)cc3)cc2C1=O`: the cytotoxicity call was “active”.

As for `COc1ccc(-c2cnc3c(c2)C(=O)N([C@@H](C)CO)C[C@@H](C)[C@H](CN(C)C(=O)Cc2ccccn2)O3)cc1`, the cytotoxicity call is “inactive”.

For `C[C@H](CO)N1C[C@H](C)[C@@H](CN(C)S(C)(=O)=O)Oc2ccc(NS(=O)(=O)c3ccccc3)cc2C1=O`, the cytotoxicity call was “inactive”.

As to `C[C@@H]1CCCCO[C@@H](CN(C)S(=O)(=O)c2cccs2)[C@H](C)CN([C@@H](C)CO)C(=O)c2cc(NC(=O)Nc3cccc4ccccc34)ccc2O1`, the cytotoxicity call was “inactive”.

Take `COc1ccc(NC(=O)Nc2ccc3c(c2)C(=O)N([C@H](C)CO)C[C@@H](C)[C@@H](CN(C)CC2CCCCC2)OCCCC[C@@H](C)O3)cc1`: the cytotoxicity call is “active”.

Consider `CN(C)CCCNC(=O)C[C@@H]1CC[C@H]2[C@@H](COC[C@@H](O)CN2S(=O)(=O)c2ccc(F)cc2)O1`, for which the cytotoxicity call was “inactive”.

Take `O=C(C[C@@H]1CC[C@@H]2[C@H](COC[C@H](O)CN2Cc2cccc(C(F)(F)F)c2)O1)NCCc1ccncc1`: the cytotoxicity call is “inactive”.

With `C[C@@H]1CN([C@@H](C)CO)C(=O)c2cccc(NS(=O)(=O)c3cn(C)cn3)c2O[C@H]1CN(C)Cc1ccncc1`, the cytotoxicity call was “inactive”.

Regarding `C[C@@H]1CCCCO[C@@H](CN(C)C(=O)CCCN(C)C)[C@H](C)CN([C@H](C)CO)C(=O)c2cc(NC(=O)Nc3cccc4ccccc34)ccc2O1`, the cytotoxicity call is “inactive”.

For the molecule `C[C@H]1CN([C@@H](C)CO)C(=O)c2ccccc2-c2ccccc2CO[C@@H]1CN(C)C(=O)Nc1ccc(F)cc1`, the cytotoxicity call is “inactive”.

Consider `C[C@H](CO)N1C[C@H](C)[C@@H](CN(C)S(=O)(=O)c2cn(C)cn2)Oc2cc(C#Cc3ccc(F)cc3)ccc2S1(=O)=O`, for which the cytotoxicity call was “inactive”.

On to `COc1ccc(NC(=O)Nc2ccc3c(c2)C(=O)N([C@H](C)CO)C[C@@H](C)[C@H](CN(C)Cc2ccc(C(F)(F)F)cc2)OCCCC[C@H](C)O3)cc1`, for which the cytotoxicity call is “inactive”.

With `C[C@H]1CN([C@@H](C)CO)C(=O)c2cccc(NS(=O)(=O)c3ccc(F)cc3)c2O[C@@H]1CN(C)CC1CC1`, the cytotoxicity call is “inactive”.

Turning to `C[C@@H]1CN([C@H](C)CO)C(=O)c2cc(NC(=O)Nc3ccc(C(F)(F)F)cc3)ccc2O[C@@H]1CN(C)Cc1ccncc1`, the cytotoxicity call is “inactive”.

On to `C[C@@H]1CCCCO[C@@H](CN(C)Cc2ccc(Cl)c(Cl)c2)[C@H](C)CN([C@H](C)CO)C(=O)c2cc(NC(=O)Nc3cccc4ccccc34)ccc2O1`, for which the cytotoxicity call is “inactive”.

`O=C(Nc1nccs1)[C@H]1[C@H](CO)[C@H]2Cn3c(cccc3=O)[C@@H]1N2C(=O)C1CC1`: the cytotoxicity call was “inactive”.

With `CC(C)NC(=O)N(C)C[C@@H]1OCCCC[C@@H](C)Oc2ccc(NC(=O)Nc3ccccc3)cc2C(=O)N([C@H](C)CO)C[C@@H]1C`, the cytotoxicity call is “inactive”.

As for `COc1ccc(-c2coc3c(OC)c(OC)cc(O)c3c2=O)cc1`, the cytotoxicity call is “inactive”.

For `Cc1cc(Oc2ccnc3cc(Cl)ccc23)ccc1Cl`, the cytotoxicity call is “inactive”.

For the molecule `COC(=O)c1cccc(C(=O)OC)n1`, the cytotoxicity call was “inactive”.

For `CC(C)CC#Cc1ccc2c(c1)O[C@H](CN(C)Cc1cncnc1)[C@@H](C)CN([C@@H](C)CO)S2(=O)=O`, the cytotoxicity call was “inactive”.

Consider `c1csc(Cn2cccc2)c1`, for which the cytotoxicity call was “inactive”.

For `C[C@H]1CN([C@@H](C)CO)C(=O)c2cccc(NC(=O)c3nc4ccccc4s3)c2O[C@H]1CN(C)S(=O)(=O)c1cn(C)cn1`, the cytotoxicity call is “inactive”.

In the case of `C[C@H]1CN([C@@H](C)CO)C(=O)c2cccc(NC(=O)Nc3ccc(C(F)(F)F)cc3)c2O[C@H]1CN(C)C(=O)NC1CCCCC1`, the cytotoxicity call was “inactive”.

Regarding `C[C@@H]1CCCCO[C@@H](CN(C)C(=O)Nc2ccc(F)cc2)[C@H](C)CN([C@H](C)CO)C(=O)c2cc(NC(=O)Cc3ccccc3)ccc2O1`, the cytotoxicity call is “inactive”.

As for `C[C@@H]1CN([C@@H](C)CO)C(=O)c2cc(NC(=O)CCCN(C)C)ccc2O[C@@H]1CN(C)S(=O)(=O)c1ccccc1`, the cytotoxicity call was “inactive”.

For the molecule `COc1ccc(CN(C)C[C@H]2OCCCC[C@@H](C)Oc3ccc(NC(=O)Nc4ccccc4)cc3C(=O)N([C@H](C)CO)C[C@H]2C)cc1`, the cytotoxicity call is “active”.

As to `C[C@@H]1CN([C@H](C)CO)C(=O)c2cc(NC(=O)CCN3CCOCC3)ccc2O[C@H]1CN(C)S(=O)(=O)c1ccc(F)cc1`, the cytotoxicity call is “inactive”.

On to `O=C(C[C@@H]1CC[C@H](NC(=O)CN2CCOCC2)[C@H](CO)O1)NCCc1ccncc1`, for which the cytotoxicity call is “inactive”.

For the molecule `C[C@@H]1CN([C@@H](C)CO)C(=O)c2cc(NC(=O)Nc3ccc4c(c3)OCO4)ccc2O[C@@H](C)CCCCO[C@@H]1CN(C)C(=O)Cc1ccccc1`, the cytotoxicity call is “inactive”.

As for `C[C@@H]1CN([C@H](C)CO)S(=O)(=O)c2ccc(C#Cc3ccncc3)cc2O[C@@H]1CN(C)S(=O)(=O)c1ccccc1`, the cytotoxicity call is “active”.

As for `Cc1noc(C)c1S(=O)(=O)Nc1ccc2c(c1)C(=O)N([C@H](C)CO)C[C@H](C)[C@@H](CN(C)C)OCCCC[C@H](C)O2`, the cytotoxicity call was “inactive”.

Turning to `O=S1(=O)C[C@H](NC[C@H]2C[C@@H]3C=C[C@H]2C3)[C@@H](O)C1`, the cytotoxicity call is “inactive”.

As to `C[C@@H]1CCCCO[C@@H](CN(C)Cc2ccc(F)cc2)[C@H](C)CN([C@@H](C)CO)C(=O)c2cc(NC(=O)Nc3ccccc3)ccc2O1`, the cytotoxicity call is “inactive”.

Take `Cc1ccc(S(=O)(=O)N(C)C[C@H]2Oc3ncc(C#CCC(C)C)cc3C(=O)N([C@@H](C)CO)C[C@H]2C)cc1`: the cytotoxicity call was “active”.

In the case of `CC(C)(C)NC[C@@H](O)CSc1nc(-c2ccc(C(N)=O)s2)cs1`, the cytotoxicity call is “inactive”.

Consider `CC1C=CC=CC=CC=CC=CC=CC=CC(OC2OC(C)C(O)C(N)C2O)CC(O)C(C(=O)O)C(O)CC(=O)CC(O)CC(O)CC(O)CC(=O)CCCC(=O)CC(=O)OC1C(C)CC(C)C(O)CC(=O)c1ccc(N)cc1` (centres undefined), for which the cytotoxicity call is “active”.

Turning to `CC(C)N1C[C@H](C)[C@@H](CN(C)Cc2ccc(Oc3ccccc3)cc2)Oc2c(NC(=O)c3ccncc3)cccc2C1=O`, the cytotoxicity call was “inactive”.

In the case of `C[C@@H]1CCCCO[C@@H](CN(C)Cc2ccc(C(=O)Nc3ccccc3N)cc2)[C@@H](C)CN([C@H](C)CO)C(=O)c2cc(NC(=O)NC3CCCCC3)ccc2O1`, the cytotoxicity call is “inactive”.

For the molecule `CC(C)OC(=O)c1cn(Cc2c(F)cccc2F)c2sc(-c3ccc(NC(=O)C(C)C)cc3)c(CN(C)Cc3ccccc3)c2c1=O`, the cytotoxicity call was “active”.

In the case of `COc1ccc2c3c([nH]c2c1)[C@H](CO)N(C[C@]13CCN(CC1)C(=O)Nc1ccc2c(c1)OCO2)C(=O)Nc1ccc(cc1)F`, the cytotoxicity call was “inactive”.

For `C[C@@H]1CN([C@H](C)CO)C(=O)Cc2cc(NC(=O)NC3CCCCC3)ccc2O[C@@H]1CN(C)Cc1ccc(Cl)c(Cl)c1`, the cytotoxicity call is “active”.

For `Cc1noc(C)c1NC(=O)Nc1ccc2c(c1)C(=O)N([C@H](C)CO)C[C@H](C)[C@H](CN(C)S(C)(=O)=O)O2`, the cytotoxicity call was “inactive”.

With `C[C@@H]1CN([C@@H](C)CO)C(=O)Cc2cc(NC(=O)Nc3cccc4ccccc34)ccc2O[C@H]1CN(C)Cc1ccc2c(c1)OCO2`, the cytotoxicity call was “active”.

As to `O=C(CCc1cn(CC(=O)N2CCC3(CC2)C(=O)NCN3c2ccccc2)nn1)NO`, the cytotoxicity call is “active”.

As for `COc1ccc2c3c(n(c2c1)C)[C@H](CO)N(C[C@]13CCN(CC1)C(=O)c1cccnc1)C(=O)c1cccnc1`, the cytotoxicity call is “inactive”.

As for `O=C(C[C@@H]1C[C@@H]2c3cc(NC(=O)NC4CCCC4)ccc3O[C@@H]2[C@@H](CO)O1)NCCN1CCCCC1`, the cytotoxicity call is “inactive”.

With `O=C(C[C@@H]1C[C@@H]2c3cc(NS(=O)(=O)c4ccc(F)cc4)ccc3O[C@@H]2[C@H](CO)O1)N1CCCCC1`, the cytotoxicity call was “inactive”.

With `COc1ccc(CN(C)C[C@@H]2Oc3ccc(NS(=O)(=O)c4cn(C)cn4)cc3C(=O)N([C@H](C)CO)C[C@@H]2C)cc1`, the cytotoxicity call is “inactive”.

`O=C(C[C@H]1CC[C@@H]2[C@H](COC[C@@H](O)CN2C(=O)Nc2cc(Cl)cc(Cl)c2)O1)N1CCOCC1`: the cytotoxicity call was “inactive”.

Regarding `CCCN(C)C[C@H]1OCCCC[C@H](C)Oc2ccc(NS(=O)(=O)c3ccc(Cl)cc3)cc2C(=O)N([C@H](C)CO)C[C@H]1C`, the cytotoxicity call was “inactive”.

As to `CN([C@@H](Cc1ccc(OS(=O)(=O)c2cccc3cnccc23)cc1)C(=O)N1CCN(c2ccccc2)CC1)S(=O)(=O)c1cccc2cnccc12`, the cytotoxicity call is “inactive”.

The values are drawn from the antibiotic and cytotoxicity screens of Wong et al. (2023).
